A selection: hits, their analogues and other compounds. The true share with any hit is near 2.3%.
SENP8 block-1: inhibitors of human SENP8 protease; Q96LD8; recombinant SENP8, Nedd8 substrate fluorescence; inhibition, % at 20 µM; actives 0.64% (n = 360,000); AID 602440; in the data active means inhibition mostly above about 40%, no sharp cut-off; inactive means mostly below about 27%
Target sequence (Q96LD8 whole entry, looked up): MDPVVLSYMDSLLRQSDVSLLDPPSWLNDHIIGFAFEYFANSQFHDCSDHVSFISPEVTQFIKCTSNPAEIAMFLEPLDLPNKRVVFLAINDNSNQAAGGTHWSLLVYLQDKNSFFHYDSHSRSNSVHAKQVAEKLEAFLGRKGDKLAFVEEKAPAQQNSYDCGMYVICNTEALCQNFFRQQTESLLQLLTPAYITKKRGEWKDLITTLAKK
SENP6 inh: SENP6 protease inhibition | Recombinant SENP6 catalytic domain, aminoluciferin luminescence | actives 1.8% (n = 330,000) | inhibition, % at 10 µM;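 active means inhibition above about 50% at the single tested dose, limit read from the data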;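 further: plate controls were DMSO wells with enzyme for no effect and DMSO wells lacking enzyme for full effect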
LGR2 inh: blocks bursicon-induced cAMP signaling via Drosophila LGR2. HEK293 LGR2, CRE-luciferase, bursicon-stimulated, 4 h. inhibition, % at 9.99 µM. actives 0.35% (n = 380,000);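 active means drop in luminescence signal, shown as inhibition above about 50% in the replicate tests, limit read from the data, passing the limit was not always enough; inconclusive means probably only some replicates passing the limit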;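 further: agonist challenge used bursicon conditioned medium at about half maximal strength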
HSP90 inh: HSP90 refolding inhibition in rabbit reticulocyte lysate | luciferase refolding luminescence, 3 h | inhibition, % at 5.6 µM | actives 0.91% (n = 290,000) | AID 1789;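 active means inhibition above the screen-wide mean plus 3 SD, computed separately per campaign, cut at about 16% in these data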;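 further: 0% = DMSO wells and 100% = 60 µM geldanamycin wells; inhibitors lower the luminescence because luciferase stays unfolded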
SENP8 block-2: blocks the human protease SENP8. AID 2540. Q96LD8. purified SENP8, Z-RLRGG-aminoluciferin cleavage, luminescence. actives 1.2% (n = 330,000). inhibition, % at 10 µM; in the data active means inhibition above about 50%
SENP7 inh: inhibitors of human SENP7 protease; Q9BQF6; recombinant SENP7, Z-RLRGG-aminoluciferin luminescence, 40 min; actives 1.5% (n = 330,000); inhibition, % at 5 µM; AID 434973;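 active means inhibition above about 50% at the single test dose, limit read from the data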;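 further: plate controls were DMSO with enzyme for no effect and no enzyme buffer wells for full effect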
SENP8 confirm: human SENP8 inhibition, confirmed; AID 488912; actives 40% (n = 6,200); Recombinant SENP8, Z-RLRGG-aminoluciferin luminescence, 60 min; inhibition, % at 12.5 µM; shares compounds with SENP7 inh;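 active means mean inhibition across replicates above about 50%, limit read from the data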
SENP6 conf: confirmation of human SENP6 protease inhibitors. actives 58% (n = 6,200). inhibition, % at 12.5 µM. shares compounds with SENP7 inh. recombinant SENP6, Z-RLRGG-aminoluciferin luminescence. AID 488915
SENP7 confirm: confirmation of human SENP7 protease inhibitors; inhibition, % at 12.5 µM; actives 69% (n = 6,200); AID 488917; recombinant SENP7, Z-RLRGG-aminoluciferin luminescence, 40 min; shares compounds with SENP7 inh
Casp3 SENP sel: inhibits human caspase-3 in SENP selectivity test; purified caspase-3, Z-DEVD-aminoluciferin luminescence, 60 min; AID 488918; shares compounds with SENP7 inh; inhibition, % at 12.5 µM; actives 60% (n = 6,200);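 active means mean inhibition above about 50%, limit read from the data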;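 further: plate controls were enzyme with DMSO for no effect and wells without caspase-3 for full effect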
Target sequence (P42574 28-227 limits assumed): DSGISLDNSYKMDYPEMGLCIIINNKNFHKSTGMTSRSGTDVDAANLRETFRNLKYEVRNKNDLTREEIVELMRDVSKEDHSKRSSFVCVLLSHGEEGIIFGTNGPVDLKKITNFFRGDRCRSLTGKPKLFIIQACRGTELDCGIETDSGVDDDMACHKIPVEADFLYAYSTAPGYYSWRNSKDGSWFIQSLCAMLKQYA
Luc interf: luminescence interference (SENP counter-screen). shares compounds with SENP7 inh. actives 39% (n = 6,200). AID 488919. Pre-incubated SENP8/Z-RLRGG-aminoluciferin, luciferase luminescence interference. inhibition, % at 12.5 µM;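 active means mean inhibition above about 50% when retested at one dose, limit read from the data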;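 further: plate controls were DMSO wells with completed reaction for no effect and substrate without enzyme for full effect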
Active calls of the source: *; i = inactive; ? = inconclusive; nt = not tested or not shown.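 How the source made its calls, unless noted: active means mean inhibition above about 50% in the one-dose retest (limit read from the data); inactive means the rest.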

SMILES	SENP8 block-1	SENP6 inh	LGR2 inh	HSP90 inh	SENP8 block-2	SENP7 inh	SENP8 confirm	SENP6 conf	SENP7 confirm	Casp3 SENP sel	Luc interf
COc1cc(SC#N)ccc1N=Cc1c(C)[nH]n(-c2ccc(C)c(C)c2)c1=O	26	5	nt	14	3	2	nt	nt	nt	nt	nt
O=C(Nc1ccc2ccccc2c1)c1cnccn1	-13	65*	nt	10	42	75*	52*	73*	92*	82*	31
Cc1cccc(-c2ccc([C@H]3[C@H](CO)N4CCCCN(Cc5ccncc5)C[C@@H]34)cc2)c1	nt	nt	-10	nt	nt	nt	nt	nt	nt	nt	nt
N#Cc1ccccc1Sc1ccccc1C(=O)Nc1ccc2ccccc2c1	1	13	32	2	6	4	nt	nt	nt	nt	nt
O=C(Nc1ccc(F)c(Cl)c1)c1nsc(Cl)c1Cl	15	93*	nt	-1	91*	96*	53*	74*	87*	80*	27
CCCc1cc(C(=O)NNC(=S)Nc2cccc(C)c2)cs1	10	79*	-40	1	80*	94*	33	26	8	4	21
CCOC(=O)c1ccc(NC(=O)N2CCc3ccccc32)cc1	17	91*	-40	2	77*	96*	-13	81*	95*	76*	23
O=C(Nc1ccccc1)c1cc(C2CCCN(C(=O)c3ccccc3)C2)on1 (stereo not drawn)	7	nt	-24	nt	nt	nt	nt	nt	nt	nt	nt
O=C(CSc1ncccc1-c1nc2ccccc2[nH]1)NC1CC1	-223	11	nt	1	-3	5	nt	nt	nt	nt	nt
O=C(Nc1sc(-c2ccccc2)cc1C(=O)O)c1ccccc1	-321	84*	-83	-8	66*	28	-11	74*	74*	27	60*
CN(C)S(=O)(=O)c1ccc(/C(O)=C2/C(=O)C(=O)N(Cc3cccnc3)C2c2cccs2)cc1 (stereo not drawn)	2	-18	21	4	-6	-3	nt	nt	nt	nt	nt
O=C(Nc1ncc(Cc2ccccc2)s1)c1cccs1	-49	53*	nt	13	40	58*	57*	57*	83*	37	53*
CCNC(=S)NNC(=O)c1cc(-c2ccc(OC)cc2)nc2ccccc12	-415	93*	43	4	91*	95*	96*	96*	100*	97*	90*
N#Cc1ccsc1NC(=O)COC(=O)c1ccc2ccccc2c1	17	91*	-26	2	84*	86*	6	67*	100*	80*	20
CC(C)NC(=O)Nc1ccc2c(c1)C(=O)N([C@H](C)CO)C[C@H](C)[C@@H](CN(C)Cc1ccc(C(=O)O)cc1)O2	nt	nt	-3	nt	nt	nt	nt	nt	nt	nt	nt
CC(C)CC#Cc1cnc2c(c1)C(=O)N([C@H](C)CO)C[C@@H](C)[C@@H](CN(C)C(=O)c1cnccn1)O2	nt	nt	-15	nt	nt	nt	nt	nt	nt	nt	nt
CCCOc1ccc(C(=O)Nc2ccc(Cl)cn2)cc1	7	78*	15	13	71*	84*	21	23	50*	40	20
Cc1ccc(NC(=O)c2ccoc2C)cc1C	16	92*	-73	-8	92*	97*	-2	94*	101*	96*	93*
CCC(=O)Nc1ccc2c(c1)C(=O)N(C)C[C@@H](OC)[C@@H](C)CN(CC1CCOCC1)[C@H](C)CO2	nt	nt	6	nt	nt	nt	nt	nt	nt	nt	nt
O=C(/C=C/c1cccc([N+](=O)[O-])c1)NCCN1C(=O)S/C(=C\c2cccnc2)C1=O	22	11	-13	3	-5	1	nt	nt	nt	nt	nt
COc1cc(CNCCN2CCOCC2)ccc1OCc1ccc(Cl)cc1	27	1	nt	-2	-8	6	nt	nt	nt	nt	nt
C[C@@H]1CN([C@@H](C)CO)C(=O)c2cc(NS(=O)(=O)c3ccc(F)cc3)ccc2O[C@@H](C)CCCCO[C@H]1CN(C)C(=O)C1CCCCC1	nt	nt	14	nt	nt	nt	nt	nt	nt	nt	nt
Cc1ccc(N/C=C/C(=O)c2ccco2)c(O)c1	-72	14	-55	3	47	56*	55*	53*	84*	62*	5
COc1cc(C)nc(NS(=O)(=O)c2ccccc2Cl)n1	5	4	3	-6	-7	52*	-25	-17	-6	-5	-6
O=C(N/N=C/c1ccc2ncccc2c1)c1ccco1	14	66*	55*	31*	33	66*	53*	53*	84*	87*	64*
SMILES	SENP8 block-1	SENP6 inh	LGR2 inh	HSP90 inh	SENP8 block-2	SENP7 inh	SENP8 confirm	SENP6 conf	SENP7 confirm	Casp3 SENP sel	Luc interf
CC(=O)c1c2c3c(cccc3n(C)c1=O)C(=O)c1ccccc1-2	nt	-6	nt	1	-19	-9	nt	nt	nt	nt	nt
O=C(O)c1ccccc1CSc1nc2ccccc2o1	15	85*	nt	4	57*	62*	77*	75*	91*	90*	81*
O=C(c1ccccc1)c1cc(-c2ccccc2)on1	16	99*	nt	-2	97*	101*	4	101*	104*	99*	94*
Cc1noc(C)c1NC(=O)Nc1ccc2c(c1)C(=O)N([C@@H](C)CO)C[C@@H](C)[C@H](CN(C)CC1CCCCC1)OCCCC[C@H](C)O2	nt	nt	-15	nt	nt	nt	nt	nt	nt	nt	nt
C[C@@H]1CN([C@H](C)CO)C(=O)c2cc(-c3ccccc3)cnc2O[C@H]1CN(C)C(=O)Cc1ccccc1	nt	nt	3	nt	nt	nt	nt	nt	nt	nt	nt
COc1ccc(-c2cn3nc(SCC(=O)NC4CCCCC4)ccc3n2)cc1	-382	18	-33	0	14	61*	-14	-9	18	20	7
Cc1noc(C)c1NC(=O)Nc1cccc2c1O[C@H](CN(C)CC1CCCCC1)[C@@H](C)CN([C@@H](C)CO)C2=O	nt	nt	-23	nt	nt	nt	nt	nt	nt	nt	nt
CCCC(=O)Nc1ccc2c(c1)C(=O)N(C)C[C@H](OC)[C@@H](C)CN(S(=O)(=O)c1cn(C)cn1)[C@@H](C)CO2	nt	nt	9	nt	nt	nt	nt	nt	nt	nt	nt
CCC(=O)N1[C@@H](CO)[C@@H]2c3ccccc3N(C(=O)CC(F)(F)F)C[C@@H]21	nt	nt	-37	nt	nt	nt	nt	nt	nt	nt	nt
O=C(Nc1ccc(OCc2ccccc2)cc1)c1ccccc1	13	29	-16	-2	5	67*	5	8	8	6	-5
CCOCC(=O)Nc1nc2ccc(S(C)(=O)=O)cc2s1	17	-2	7	7	2	4	nt	nt	nt	nt	nt
O=C(Nc1ccc2c(c1)CCC2)Nc1ccc(F)cc1F	10	3	-86	-2	-19	70*	11	14	41	28	8
O=C(Nc1ccccn1)c1sc2cccc(F)c2c1Cl	-1	-18	15	-2	7	90*	9	13	3	6	-1
